Bioassay records: PubChem, several laboratories
SARS 3CLpro inh – SARS-CoV 3CLpro protease inhibition | recombinant SARS-CoV 3CLpro, quenched FRET peptide cleavage | AID 1706 | inhibition, % at 6 µM | 290,000 tested, 0.14% active; in the data active = inhibition above about 12%
Mtb hypoxia inh – inhibitors of hypoxia-regulated fluorescent reporter in Mycobacterium tuberculosis; AID 1159583; 300,000 tested, 0.1% active; M. tuberculosis hypoxia-regulated fluorescent reporter, fluorescence; fluorescence inhibition, % (no concentration beside the values); in the data active = fluorescence inhibition mostly above about 23%, no sharp cut-off; inactive = mostly below about 17%
PrP UTR inh – suppresses PrP 5' UTR mRNA reporter expression; cell-based PrP 5' UTR mRNA reporter, plate reader; inhibition, % (no concentration beside the values); 340,000 tested, 0.35% active; AID 488862; in the data active = inhibition above about 52%; also: 0 = median of the neutral control wells
PrPC surface inh – cell surface PrPC inhibition, primary TR-FRET screen; P04156; TR-FRET read-out; inhibition, % at 13.8 µM; 370,000 tested, 0.43% active; AID 720596; in the data active = inhibition above about 24%; also: 0% = median of the test wells and 100% = reference compound wells
BJeLR lethal – BJeLR cell viability loss; BJeLR (HRASV12) viability, CellTiter-Glo ATP luminescence, 48 h; inhibition, % (concentration not given with the values); 300,000 tested, 0.17% active; in the data active = inhibition above about 50%
RecA intein inh – Mtb RecA intein splicing inhibition; cell-free RecA intein splicing, fluorescence; inhibition, % (concentration not given with the values); 290,000 tested, 0.75% active; AID 2221; in the data active = inhibition above about 30%;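 also: 0% = vehicle wells and 100% = reference inhibitor control wells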
Target sequence (P9WHJ3 whole entry, looked up): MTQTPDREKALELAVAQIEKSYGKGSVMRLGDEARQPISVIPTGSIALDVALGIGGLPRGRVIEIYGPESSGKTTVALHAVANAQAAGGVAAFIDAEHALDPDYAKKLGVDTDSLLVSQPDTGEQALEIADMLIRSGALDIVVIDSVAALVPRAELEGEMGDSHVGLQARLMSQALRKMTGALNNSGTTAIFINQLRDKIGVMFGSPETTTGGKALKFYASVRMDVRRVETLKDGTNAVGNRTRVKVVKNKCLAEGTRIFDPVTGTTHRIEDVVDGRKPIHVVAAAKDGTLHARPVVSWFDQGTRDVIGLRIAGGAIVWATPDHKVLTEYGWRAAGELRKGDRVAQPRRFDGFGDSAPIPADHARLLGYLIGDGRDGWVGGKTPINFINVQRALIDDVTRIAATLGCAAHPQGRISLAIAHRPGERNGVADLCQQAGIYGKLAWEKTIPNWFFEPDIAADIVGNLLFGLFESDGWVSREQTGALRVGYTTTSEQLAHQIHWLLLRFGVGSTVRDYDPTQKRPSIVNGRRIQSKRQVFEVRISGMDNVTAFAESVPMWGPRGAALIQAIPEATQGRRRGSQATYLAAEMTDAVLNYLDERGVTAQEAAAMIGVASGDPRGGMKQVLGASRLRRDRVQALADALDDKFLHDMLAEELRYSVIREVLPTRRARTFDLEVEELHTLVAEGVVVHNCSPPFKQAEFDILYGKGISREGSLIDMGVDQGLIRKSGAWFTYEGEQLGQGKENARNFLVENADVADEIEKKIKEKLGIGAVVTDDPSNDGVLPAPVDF
GFP chromo cs – counter-screen GFP chromophore formation inhibition; cell-free GFP chromophore formation, fluorescence; shares compounds with RecA intein inh; 2,100 tested, 83% active; EC50, µM; call rule not given here
Active calls of the source: *. This is a sample that favours compounds with a hit; in the whole collection about 1.4% have one here.

CNCc1ccccc1Sc1ccc(O)c(O)c1 was read as SARS 3CLpro inh -1, Mtb hypoxia inh 2, PrP UTR inh -12, PrPC surface inh -2, BJeLR lethal 6, RecA intein inh 88* and GFP chromo cs 3.3*.
`COP(=O)(OC)c1nc(-c2cccc3ccccc23)oc1N1CCCCC1` gave SARS 3CLpro inh 0, Mtb hypoxia inh 4, PrP UTR inh -38, PrPC surface inh 3, BJeLR lethal -5 and RecA intein inh -20.
CC(=O)n1cc(C2C=C(C(=O)N3CCN(Cc4ccc5c(c4)OCO5)CC3)OC(OCCCCO)C2)c2ccccc21 (stereo not given) was read as Mtb hypoxia inh 8.
Oc1ccc(Cl)cc1Cc1ccccc1 was read as Mtb hypoxia inh 5, PrP UTR inh 6 and PrPC surface inh -1.
`CCOC(=O)C1C2COc3cc(OC)ccc3C2N2C(=O)N(c3ccc(F)cc3)C(=O)[C@]12C` (stereo not given in full) gave Mtb hypoxia inh 2.
`COC(=O)c1ccc(C(=O)OC)c(-n2c(=O)c3ccccc3c3ccccc3c2=O)c1` gave SARS 3CLpro inh -2, Mtb hypoxia inh 18, PrP UTR inh -15, PrPC surface inh -3, BJeLR lethal -3, RecA intein inh 40* and GFP chromo cs 25*.
Screening COc1cc(C=C2N=C(c3ccccc3)OC2=O)c(F)cc1OCc1ccccc1 returned Mtb hypoxia inh 16.
COc1ccc(Nc2ccc3c(c2)=NC2(CCCCC2)[N+]=3[O-])cc1 was read as SARS 3CLpro inh -1, Mtb hypoxia inh 16, PrP UTR inh -31, PrPC surface inh -25, BJeLR lethal 8, RecA intein inh 79* and GFP chromo cs 10*.
For CCCCN1CC(C)C(CC(=O)NCc2ccccc2)C1=O (stereo not given) the results were Mtb hypoxia inh 11.
For CC(=O)Nc1ccc(NS(=O)(=O)c2cc(Cl)ccc2Cl)cc1 the results were SARS 3CLpro inh -2, Mtb hypoxia inh 11, PrP UTR inh -19, PrPC surface inh 5, BJeLR lethal 15 and RecA intein inh 1.
CCOC(=O)CS(=O)(=O)c1nc(-c2ccc(F)cc2)cc(C(F)(F)F)n1 was read as SARS 3CLpro inh 7, PrP UTR inh -6, BJeLR lethal 29, RecA intein inh 74* and GFP chromo cs 6*.
Screening CCOc1ccc(Cl)cc1C1=CC(=O)CC(c2ccc(OC)cc2)C1 (stereo not given) returned Mtb hypoxia inh 12.
For COc1ccc(-n2nc3c(c2NC(=O)CCl)CSC3)cc1 the results were SARS 3CLpro inh -5, PrP UTR inh -32, PrPC surface inh -6, BJeLR lethal 16, RecA intein inh 34* and GFP chromo cs >38.
Cn1c(SCC(=O)NCc2ccc(F)cc2)nc2ccccc21 was read as SARS 3CLpro inh 4, Mtb hypoxia inh 2, PrP UTR inh -8, PrPC surface inh 1, BJeLR lethal 5, RecA intein inh 31* and GFP chromo cs >38.
Screening O=C(CNc1ccccc1)N/N=C/c1ccc([N+](=O)[O-])o1 returned SARS 3CLpro inh 3, PrP UTR inh -21, PrPC surface inh -39, BJeLR lethal -12 and RecA intein inh -6.
For Cc1ccc(Sc2ccc(NC(=O)CCl)cc2)cc1C the results were SARS 3CLpro inh 0, Mtb hypoxia inh 14, PrP UTR inh 9, PrPC surface inh 1, BJeLR lethal -1, RecA intein inh 66* and GFP chromo cs 7.3*.
NC(=S)NN=C1CC(n2nnnc2-c2ccccc2)C2COC1O2 (stereo not given) was read as Mtb hypoxia inh -2.
Screening CCCN(C(=O)Cn1ncc2c([nH]c3ccccc32)c1=O)c1ccccc1C returned SARS 3CLpro inh 2, Mtb hypoxia inh 8, PrP UTR inh -27, PrPC surface inh 6, BJeLR lethal 3 and RecA intein inh -1.
`O=C(CSCc1cc(=O)[nH][nH]1)Nc1ccc(F)cc1` gave SARS 3CLpro inh 6, Mtb hypoxia inh -1, PrP UTR inh -29, PrPC surface inh -7, BJeLR lethal 4, RecA intein inh 85* and GFP chromo cs 12*.
`CCCCn1c(NS(=O)(=O)c2ccccc2)c(S(=O)(=O)c2ccc(C)cc2)c2nc3ccccc3nc21` gave SARS 3CLpro inh -2, Mtb hypoxia inh -5, PrP UTR inh -14, PrPC surface inh -9, BJeLR lethal 0, RecA intein inh 76* and GFP chromo cs inconclusive.
For O=C(Oc1ccc(N(C(=O)c2ccncc2)S(=O)(=O)c2cccs2)cc1)c1ccncc1 the results were SARS 3CLpro inh 1, Mtb hypoxia inh -6, PrP UTR inh -24, PrPC surface inh 1, BJeLR lethal -1 and RecA intein inh 10.
CCCN(CCC)CCCNC(=O)C1c2cc(OC)c(OC)cc2C(=O)N(C)C1c1cccs1 (stereo not given) was read as SARS 3CLpro inh -2, Mtb hypoxia inh 19, PrP UTR inh 3, PrPC surface inh -2, BJeLR lethal 4 and RecA intein inh 0.
For CCn1c(SCC(=O)Nc2nc(-c3ccc(C)cc3)cs2)nnc1-c1ccccc1O the results were SARS 3CLpro inh -4, PrP UTR inh -21, PrPC surface inh 7, BJeLR lethal 5, RecA intein inh 38* and GFP chromo cs >38.
`NC(=O)C1=CC(c2coc3ccccc3c2=O)CC(OCCCCO)O1` (stereo not given) gave Mtb hypoxia inh 0.
CC(C)N(c1ccccc1)c1ccc(NC(=O)CCl)cc1 was read as SARS 3CLpro inh 8, Mtb hypoxia inh 21, PrP UTR inh -11, PrPC surface inh 6, BJeLR lethal 12, RecA intein inh 51* and GFP chromo cs 8.7*.
Screening Cc1ccc(S(=O)(=O)N(C(=O)c2ccncc2)c2ccc(OC(=O)c3ccncc3)c3ccccc23)c(C)c1 returned SARS 3CLpro inh 0, PrP UTR inh -16, BJeLR lethal -9, RecA intein inh 98* and GFP chromo cs >38.
`COc1ccc(C(O)c2nccc3cc(OC)c(OC)cc23)cc1OC` (stereo not given) gave SARS 3CLpro inh 2, Mtb hypoxia inh 12, PrP UTR inh -5, PrPC surface inh 10, BJeLR lethal -15, RecA intein inh 53* and GFP chromo cs 25*.
Screening COCCn1c(SCC(=O)NCc2ccc(F)cc2)nc2ccccc21 returned SARS 3CLpro inh 2, Mtb hypoxia inh -8, PrP UTR inh 1, PrPC surface inh 0, BJeLR lethal -6 and RecA intein inh -3.
For Cc1[nH][nH]c(=O)c1C(c1ccc(O)c([N+](=O)[O-])c1)c1c(C)[nH][nH]c1=O the results were SARS 3CLpro inh 2, PrP UTR inh -11, PrPC surface inh -5, BJeLR lethal 1 and RecA intein inh -3.
